In the library only some 3.2% were active in any assay of this set; here they are far more common.
GLP1R inv ag: acts as inverse agonist at human GLP-1 receptor | HEK293 GLP-1R CRE-luciferase, luminescence, 24 h; GLP-1R form is constitutively active | Potency, µM (series often up to 38.3 µM), hits mostly inhibitors | 1.6% of 410,000 active | AID 624417; also: nearly all actives have a fitted effect of over 55% in size
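Constitutively active GLP-1R drives a cAMP-responsive luciferase in stably transfected HEK293 cells; test compounds are added after overnight (12 h) attachment and left 24 hr, and signal loss in luminescence marks inhibition.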
GLP1R ag: activates the human GLP-1 receptor. HEK293 GLP-1R CRE-luciferase, luminescence, 4-6 h; cells express a hypersensitive GLP-1R form. Potency, µM (doses to about 45.6 µM), usual class: activators. AID 624172. P43220. 0.007% of 380,000 active
HEK293 tox: cytotoxicity in counter-screen for GLP-1R inverse agonists; HEK293 cAMP-luciferase reporter cells, luminescence, 24 h; 0.13% of 410,000 active; Potency, µM (titrated, usually from 38.3 µM), most hits filed as inhibitors;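 also: loss of luciferase light is scored as toxicity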
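A 23 nL compound transfer followed 12 hours of cell culture at 37 deg C; exposure then lasted 24 hr. Luciferase assay detection reagent was dispensed and plates read for luminescence after a 12 min room-temperature wait.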
ClpP mod: qHTS Assay for Activators of ClpP; ATP-dependent Clp protease proteolytic subunit (Bacillus subtilis (strain 168)), P80244; purified B. subtilis ClpP, FRET peptide cleavage, 20 min; Potency, µM (top dose mostly 57.5 µM); 1.9% of 340,000 active; AID 651965, 2013; active = well fitted falling curve with a large enough effect; inconclusive = small, poorly fitted or top-dose-only effect; inactive = no such curve, though single readings can be large or run the other way; also: the source files actives as falling curves though it sought activators and does not explain the sign; nearly all actives have a fitted effect of over 65% in size
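Purified B. subtilis ClpP, 10 microg/mL final in Tris/HCl pH8 with KCl, BSA, glycerol and Tween-20, cleaved an Abz/nitrotyrosine-quenched decapeptide. Fluorescence (ex 320, em 430) was read at 0 and 20 min at room temperature. Delta was normalized to 5.8 microM ADEP and DMSO/no-enzyme controls.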
Numbers stand for hits. Unless noted, calls follow the shape of the dose curve; as a rule, active = well fitted curve in the direction sought with a large enough effect; inconclusive = small, poorly fitted or top-dose-only effect, or another doubt; inactive = no such curve, though single readings can be large; an effect the other way counts as inactive or inconclusive.

Results for CC(C)NCCCCOc1cccc(Br)c1 ?
GLP1R inv ag: 7.94µM; GLP1R ag: inactive; HEK293 tox: inactive; ClpP mod: inactive

What do the screens show for `COc1ccccc1N1CCN(Cc2ccc(OC)c(OC)c2OC)CC1`?
GLP1R inv ag: inactive; GLP1R ag: inactive; HEK293 tox: inconclusive; ClpP mod: inactive

Results for Cc1ccc(NC(=O)CSCc2cnn(-c3ccccc3)c2-n2cccc2)c(Cl)c1 ?
GLP1R inv ag: 10µM; HEK293 tox: inactive; ClpP mod: inactive

What do the screens show for `COc1ccc(C(=O)/C=C2/C(=O)Nc3ccccc32)cc1`?
GLP1R inv ag: inconclusive; GLP1R ag: inactive; HEK293 tox: inconclusive; ClpP mod: inactive

Results for Cc1nn(-c2ccc(N3CCOCC3)nn2)c(C)c1CCC(=O)NCc1ccc(Cl)cc1 ?
GLP1R inv ag: inactive; HEK293 tox: inactive; ClpP mod: inactive

What do the screens show for `O=C(C1=COCCO1)N1CCN(S(=O)(=O)c2cccc(Cl)c2Cl)CC1`?
GLP1R inv ag: inconclusive; GLP1R ag: inactive; HEK293 tox: inactive; ClpP mod: inactive

How did COc1ccc(OCC(O)CNCc2ccco2)cc1 (centres undefined) do in these assays?
GLP1R inv ag: inactive; GLP1R ag: inactive; HEK293 tox: inactive; ClpP mod: inactive

Results for COc1ccccc1CNC(=O)c1nn(-c2ccc(C)cc2)c(=O)c2c1c1ccccc1n2C ?
GLP1R inv ag: inactive; GLP1R ag: inactive; HEK293 tox: inactive; ClpP mod: 14.1µM

How did C#C[C@]1(O)CC[C@H]2[C@H]3[C@H](CC[C@@]21C)C1=C(CC(=O)CC1)C[C@@H]3C do in these assays?
GLP1R ag: inactive

What do the screens show for `O[C@@H](CNC[C@H](O)[C@H]1CCc2cc(F)ccc2O1)[C@@H]1CCc2cc(F)ccc2O1`?
GLP1R ag: inactive

Results for Cn1c(CNc2ccc(Cl)cc2)nnc1SCCN1CCCCC1 ?
GLP1R inv ag: 3.98µM; GLP1R ag: inactive; HEK293 tox: inactive; ClpP mod: inactive

Results for Cc1nc2scc(C)n2c(=O)c1S(=O)(=O)NCc1ccccc1 ?
GLP1R inv ag: inactive; GLP1R ag: inactive; HEK293 tox: inactive; ClpP mod: inactive

How did CCN(CC)C(=O)c1c([N+](=O)[O-])c(C(C)(C)C)nn1C do in these assays?
GLP1R inv ag: inactive; GLP1R ag: inactive; HEK293 tox: inactive; ClpP mod: 25µM

Results for CC1CCCC(NC(=O)COC(=O)CCC(=O)c2ccc(F)cc2)C1C (centres undefined) ?
GLP1R inv ag: inactive; GLP1R ag: inactive; HEK293 tox: inactive; ClpP mod: 2.51µM

Results for O=C(c1cnc(N2CCCCC2)c2ccccc12)N1CCN(c2ccc(Cl)cc2)CC1 ?
GLP1R inv ag: inconclusive; HEK293 tox: inactive; ClpP mod: 25µM

What do the screens show for `COc1ccc(CCC(C)NCc2ccc(Cl)c(Cl)c2)cc1` (centres undefined)?
GLP1R inv ag: inconclusive; GLP1R ag: inactive; HEK293 tox: inactive; ClpP mod: inactive

How did COc1ccc(NC(=O)CSC2=C(C#N)C(c3ccco3)C(C(=O)Nc3nc4ccccc4s3)=C(C)N2)cc1 (centres undefined) do in these assays?
GLP1R inv ag: inconclusive; GLP1R ag: inactive; HEK293 tox: inactive; ClpP mod: 22.4µM

How did CCOc1ccc2[nH]c(=O)c(CN(CCO)C(=O)c3ccc(F)cc3)cc2c1 do in these assays?
GLP1R inv ag: inactive; GLP1R ag: inactive; HEK293 tox: inactive; ClpP mod: 22.4µM

What do the screens show for `O=C(N/N=C/c1ccccc1O)NC12CC3CC(CC(C3)C1)C2`?
GLP1R inv ag: 10µM; GLP1R ag: inactive; HEK293 tox: inactive

How did O=C(Cc1ccc(NC(=O)N2CCSc3ncccc32)cc1)NCc1ccccc1Cl do in these assays?
GLP1R inv ag: inactive; HEK293 tox: inactive; ClpP mod: inactive

Results for CCOc1ccccc1-c1nc(-c2ccc(-c3ccccc3)nc2OCC)no1 ?
GLP1R inv ag: inactive; HEK293 tox: inactive; ClpP mod: 12.6µM

How did CC(=O)OCCNC(=O)c1cc2ccccc2oc1=O do in these assays?
GLP1R inv ag: inactive; GLP1R ag: inactive; HEK293 tox: inactive; ClpP mod: 25.1µM

How did O=C(NC(=S)N1CCN(c2ccc(Cl)cc2[N+](=O)[O-])CC1)c1cccs1 do in these assays?
GLP1R inv ag: 10µM; GLP1R ag: inactive; HEK293 tox: 5.6µM; ClpP mod: inactive

What do the screens show for `CCOC(=O)C1CCN(C(=O)c2cnn3c(C)cc(C)nc23)CC1`?
GLP1R inv ag: inactive; GLP1R ag: inactive; HEK293 tox: inactive; ClpP mod: 32µM

How did CCCc1sc(N/N=C/c2ccccn2)nc1-c1ccc(F)cc1 do in these assays?
GLP1R inv ag: inconclusive; GLP1R ag: inactive; HEK293 tox: inconclusive; ClpP mod: inactive

How did Fc1ccc(C(NCCc2ccc(Cl)cc2)c2nnc(-c3ccccc3)o2)c(Cl)c1 (centres undefined) do in these assays?
GLP1R inv ag: 10µM; HEK293 tox: inactive; ClpP mod: inactive

What do the screens show for `CCc1c(C)sc2c1CCN(C(=O)Nc1ccc(F)c(Cl)c1)C2c1ccc(F)cc1` (centres undefined)?
GLP1R inv ag: inconclusive; HEK293 tox: inactive; ClpP mod: inactive

What do the screens show for `Cc1cc2nn(-c3ccc(F)cc3)nc2cc1NC(=O)c1cc(Cl)ccc1Cl`?
GLP1R inv ag: inactive; HEK293 tox: inactive; ClpP mod: inactive

Results for CC#CC[C@@H](C)[C@@H](O)/C=C/[C@H]1[C@H]2c3cccc(CCCC(=O)O)c3O[C@H]2C[C@@H]1O ?
GLP1R ag: inactive

How did Cc1cc(=O)[nH]c(SCC(=O)N2CCCC2)n1 do in these assays?
GLP1R inv ag: inactive; GLP1R ag: inactive; HEK293 tox: inactive; ClpP mod: 22µM

How did COc1ccc(N=C2NN=C(c3c(C)[nH]c4ccccc34)CS2)cc1 do in these assays?
GLP1R inv ag: inconclusive; GLP1R ag: inactive; HEK293 tox: inconclusive

Results for Cc1cc(=O)c2c(O)c3c(O)cc(=O)c4c3c3c(cc(O)c1c23)C(C)(C)C=4O ?
GLP1R ag: inactive

Results for CN1C(=O)C(C)(C)c2cc(S(=O)(=O)NCc3ccc(C(=O)Nc4ccc(Cl)cc4)cc3)ccc21 ?
GLP1R inv ag: inconclusive; HEK293 tox: inactive; ClpP mod: inactive

Results for Cc1ccc2nc(NC(=O)CSc3nncc(=O)n3N)sc2c1 ?
GLP1R inv ag: inactive; GLP1R ag: inactive; HEK293 tox: inactive; ClpP mod: 25.1µM

What do the screens show for `N#Cc1nc(-c2ccco2)oc1N1CCC(Cc2ccccc2)CC1`?
GLP1R inv ag: inactive; GLP1R ag: inactive; HEK293 tox: inactive; ClpP mod: 25.1µM

From PubChem
